Experimental data published in PubChem BioAssay (NCATS).
Results filed as inconclusive are left out. Entries that show only a call come without a potency. Active and inactive are the calls of the source. The call rests on the fitted dose curve; in most records, active means well fitted curve in the direction sought with a large enough effect; inconclusive means small, poorly fitted or top-dose-only effect, or another doubt; inactive means no such curve, though single readings can be large; an effect the other way counts as inactive or inconclusive.

Experiments:
[1] = Identifying Small Molecule Inhibitors of Pancreatic Cancer Stem Cells (SN12C, Adherent) (AID 1259358);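 further: cell survival measured after 48 h of compound exposure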; further: potency means the concentration at half of the fitted maximal effect
Outline: (§1)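 Spheroids grown 14 days in stem cell media on hydrogel-coated nonadherent plates; 2D lines seeded directly. Compounds added after 4 h attachment, 48 h at 37C, 5% CO2; CellTiter-Glo luminescence normalized to DMSO (no inhibition) and no-cell wells (full inhibition).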

[2] = Identifying Small Molecule Inhibitors of Pancreatic Cancer Stem Cells (SN12C, Spheroid) (AID 1259360); settings: Potency: SN12C spheroid viability; further: potency means the concentration at half of the fitted maximal effect
Outline: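 Luminescent ATP readout (CellTiter-Glo) quantifies surviving cells after a 48 h drug incubation. Normalization uses DMSO wells as no inhibition and media-only wells as full inhibition; bortezomib served as positive control.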

[3] = P-glycoprotein substrates identified in KB-8-5-11 adenocarcinoma cell line, qHTS therapeutic library screen (AID 1346987); further: nearly all actives have a fitted effect of over 65% in size; further: potency means the concentration at half of the fitted maximal effect
Outline: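 Luminescence from CellTiter-Glo, read 5 min after addition, quantified survival of KB-8-5-11 (P-gp-overexpressing) cells exposed to compounds for 72 h. AC50 was derived from concentration-response curves.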

[4] = NS1 protein of Zika virus - qHTS assay to identify small molecule inhibitors in human HEK 293 cells (AID 1347053); further: series mostly up to about 46 µM; nearly all actives have a fitted effect of over 55% in size
Outline: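 TR-FRET signal from two anti-ZIKV NS1 antibodies quantified NS1 in HEK 293 cells 24 h after MR766 infection at MOI = 0.5; compounds were added 1 h before virus. Uninfected cells and infected cells defined the NS1 normalization range.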

[5] = qHTS of pediatric cancer cell lines to identify multiple opportunities for drug repurposing: Primary screen for TC32 cells (AID 1347089); further: nearly all actives have a fitted effect of over 60% in size
Outline: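 Luminescent ATP read-out (CellTiter-Glo) of metabolically active TC32 cells after 48 h exposure. Concentration-response curves came from 11-point (MIPE, 0.78 nM–46 µM) or 8-point (NPC, 0.59 nM–46 µM) primary titrations; follow-up used 11 points.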

[6] = qHTS of pediatric cancer cell lines to identify multiple opportunities for drug repurposing: Primary screen for DAOY cells (AID 1347090); further: nearly all actives have a fitted effect of over 55% in size; further: potency means the concentration at half of the fitted maximal effect
Outline: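 Viability measured as metabolically active cells via CellTiter-Glo luminescence following 48 hours of compound exposure, 11-point dilutions in confirmatory testing. 500-1,000 cells/well plated 5 hours before dosing; controls were DMSO and 2.3 µM bortezomib.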

[7] = Identifying Small Molecule Inhibitors of Pancreatic Cancer Stem Cells (Panc1, Adherent) (AID 1259362); settings: Potency: viability;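 further: compound exposure lasted 48 h before the viability read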
Outline: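 Endpoint: ATP-based luminescence, 48 h drug exposure. Bortezomib at 9.2 uM final as full-kill control; DMSO vehicle as negative control; activity normalized between vehicle and cell-free wells.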

[8] = Identifying Small Molecule Inhibitors of Pancreatic Cancer Stem Cells (A278, Adherent) (AID 1259361);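 further: viability read after 48 h compound exposure; nearly all actives have a fitted effect of over 35% in size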
Outline: as §1

[9] = Identifying Small Molecule Inhibitors of Pancreatic Cancer Stem Cells (Panc1, Spheroid) (AID 1259359);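 further: potency means the concentration at half of the fitted maximal effect; compound exposure lasted 48 h before reading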
Outline: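 Spheroids grown 14 days in stem cell media on nonadherent hydrogel before screening; cells attached 4 h, then compound exposure 48 h at 37C, 5% CO2. CellTiter-Glo luminescence normalized to DMSO (no inhibition) and no-cell wells (full inhibition).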

[10] = P-glycoprotein substrates identified in KB-3-1 adenocarcinoma cell line, qHTS therapeutic library screen (AID 1346986);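 further: potency means the concentration at half of the fitted maximal effect; potency is for cytotoxicity meaning loss of cell viability; nearly all actives have a fitted effect of over 60% in size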
Outline: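 In 1536-well format, 500 cells/well received pinned compound titrations and were incubated 72 h, 5% CO2. Viability was read by CellTiter-Glo; cytotoxic if AC50 < 10 uM and efficacy >50%.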

COc1nc(-c2ccc3c(c2)OCO3)n(-c2ccc(NC(=O)CSc3ccccc3)cc2)n1
Potency [1]: inactive
Potency [2]: inactive
Potency [3]: inactive
Potency [4]: inactive
Potency [5]: inactive
Potency [6]: inactive

CCCCCCCc1ccc(CCc2cccc(O)c2C(=O)O)cc1
Potency [1]: inactive
Potency [7]: inactive
Potency [5]: inactive

CC[C@@H](C)[C@H](NC(=O)[C@H](CC1CCCCC1)NC(=O)c1ccno1)C(=O)N1CCC2(CCc3ccccc32)CC1
Potency [1]: inactive
Potency [2]: 11.8 µM (active)
Potency [4]: inactive
Potency [5]: inactive
Potency [6]: inactive

COc1cc(Oc2ccnc3cc(OC)c(OC)cc23)ccc1NC(=O)NC(C)c1nccs1 (stereo unspecified)
Potency [3]: inactive
Potency [4]: inactive
Potency [5]: inactive
Potency [6]: inactive

O=C(O)c1ccc(-c2c[nH]c3ccc(-c4ccccc4)cc23)cc1C1CCCC1
Potency [1]: inactive
Potency [2]: inactive
Potency [7]: inactive

O=C(NOC[C@H](O)CO)c1ccc(F)c(F)c1Nc1ccc(I)cc1F
Potency [1]: 9.35 µM (active)
Potency [2]: 0.0053 µM (active)
Potency [4]: inactive
Potency [5]: inactive
Potency [6]: 18.7 µM (active)

COCCNCCCn1c(C(=O)CF)c(-c2ccc(C)cc2)c2c(N)ncnc21
Potency [1]: inactive
IC50 (viability decrease) [8]: 18.7 µM (active)
Potency [4]: inactive
Potency [5]: inactive

CN(C(=O)c1ccc(F)cc1C(F)(F)F)C1CCN(c2nnc(-c3ccnn3C)c3ccccc23)CC1
Potency [1]: inactive
Potency [2]: inactive
Potency [3]: inactive
Potency [4]: inactive
Potency [5]: inactive

C[C@@H]1CN(Cc2ccc(F)cc2)[C@@H](C)CN1C(=O)c1cc2c(C(=O)C(=O)N(C)C)cn(C)c2cc1Cl
Potency [2]: 16.6 µM (active)
IC50 (viability decrease) [8]: 20.9 µM (active)
Potency [3]: inactive
Potency [4]: inactive
Potency [5]: inactive

Cc1cc(-c2ccc(CC(=O)Nc3ccc(-c4cccnc4)cc3)cc2)ccn1
Potency [1]: inactive
Potency [2]: inactive
IC50 (viability decrease) [8]: 18.7 µM (active)
Potency [5]: inactive

N#CC[C@H](C1CCCC1)n1cc(-c2ncnc3[nH]ccc23)cn1
Potency [2]: inactive
Potency [4]: inactive
Potency [5]: inactive

CCC(=O)N[C@H]1CC[C@H](C(=O)N(C)c2ccc(-c3nc4ccccc4o3)cc2)C1
Potency [9]: 3.72 µM (active)
Potency [2]: 18.7 µM (active)
Potency [4]: inactive
Potency [5]: inactive
Potency [6]: 5.9 µM (active)

Cc1cnc(Nc2ccc(OCCN3CCCC3)cc2)nc1Nc1cccc(S(=O)(=O)NC(C)(C)C)c1
Potency [1]: inactive
Potency [2]: inactive
IC50 (viability decrease) [8]: inactive
Potency [5]: inactive
Potency [6]: inactive

CNC(=O)c1ccc(C)c(-n2c(C)cc(OCc3ccc(F)cc3F)c(Br)c2=O)c1
Potency [2]: 4.69 µM (active)
Potency [3]: inactive
Potency [4]: inactive
Potency [5]: inactive
Potency [6]: inactive

CCCn1c(=O)c2[nH]c(C34CC5CC3C[C@@H](C5)C4)nc2n(CCC)c1=O
Potency [1]: inactive
Potency [2]: inactive
Potency [3]: inactive
Potency [4]: inactive
Potency [5]: inactive
Potency [6]: inactive

CO[C@@H]1[C@H](N(C)C(=O)c2ccccc2)C[C@H]2O[C@]1(C)n1c3ccccc3c3c4c(c5c6ccccc6n2c5c31)C(=O)NC4
Potency [10]: 1.3 µM (active)

Cc1ccc(NC(=O)c2cccc(C(C)(C)C#N)c2)cc1Nc1ccc2ncn(C)c(=O)c2c1
Potency [1]: 7.43 µM (active)
Potency [3]: 16.6 µM (active)
Potency [5]: inactive

Cc1ccccc1C(C(=O)NC1CCCC1)N(C(=O)Cn1cnc2ccccc21)c1cccc(F)c1 (stereo unspecified)
Potency [1]: inactive
Potency [2]: inactive
Potency [5]: inactive
Potency [6]: inactive
